The target of assay [1] is Transcription factor E2F1 (Homo sapiens) (UniProt Q01094). In words: ATG_E2F_CIS: Attagene CIS-FACTORIAL HepG2 Assay for human E2F Transcription Factor 1 (AID 2282935). The conditions noted are these: HepG2 Attagene cis-reporter, E2F reporter RNA transcripts; actives raise or lower the signal. In outline: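 Transient MRTU transfection of HepG2; 24 h compound exposure; RNA → oligo(dT) RT → PCR → FAM label → HpaI cut → CE fluorescence. Gain/loss of signal fit against DMSO.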

The nature of assay [2]: ATG_E_Box_CIS: Attagene CIS-FACTORIAL HepG2 Assay for human Enhancer Box (E-box) (AID 2282936). The following applies: HepG2 E-box cis-reporter transcription, actives raise or lower the signal. The gist of the method: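 Transiently transfected HepG2, endogenous TF-driven reporters, 24 h dosing. Readout: RT-PCR plus capillary electrophoresis of fluorescent reporter fragments. Gain or loss of signal fitted bidirectionally against DMSO baseline.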

Assay [3] is described as follows: ATG_M_61_CIS: Attagene CIS-FACTORIAL HepG2 Assay for M61 Transcription Factor (Internal Marker) (AID 2282937). The conditions noted are these: HepG2 Attagene CIS-FACTORIAL M61 internal marker reporter; actives raise or lower the signal. The gist of the method:
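Transfect HepG2 with MRTUs; dose 24 h; isolate RNA; reverse-transcribe with DNase I treatment; PCR-amplify, FAM-label and cut with HpaI for 2 h at 37 C; resolve by CE. Bidirectional fitting against DMSO.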

Assay [4] is described as follows: ATG_EGR_CIS: Attagene CIS-FACTORIAL HepG2 Assay for human Early Growth Response 1 (EGR1) (AID 2282938). The following applies: HepG2 Attagene CIS-FACTORIAL EGR reporter mRNA; actives raise or lower the signal. The gist of the method:
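After a 24 h treatment of transiently transfected HepG2 cells, total RNA was reverse-transcribed and reporter sequences PCR-amplified, labelled and run on capillary electrophoresis. Reporters sit under cis-regulatory promoters sensing endogenous factors.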

Assay [5] in a line: ATG_M_19_CIS: Attagene CIS-FACTORIAL HepG2 Assay for M19 Transcription Factor (Internal Marker) (AID 2282939). The following applies: HepG2 Attagene CIS-FACTORIAL M19 internal marker reporter; actives raise or lower the signal. In outline:
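Following a 24 h exposure, RNA from transfected HepG2 cells was reverse-transcribed, PCR-amplified with reporter-specific primers, end-labelled with 6-FAM and HpaI-digested before capillary separation. Values represent gain or loss versus DMSO.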

Assay [6] can be described thus: ATG_ERE_CIS: Attagene CIS-FACTORIAL HepG2 Assay for Estrogen Response Element (ERE) (AID 2282940). The following applies: HepG2 ERE cis-reporter, Attagene RNA transcript; actives raise or lower the signal. In outline: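 HepG2, transient cis-reporter units, 24 h exposure. RNA isolated, oligo(dT) RT, reporter-specific PCR, FAM extension, HpaI cut, CE detection. Gain/loss-of-signal vs DMSO.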

Assay [7] is described as follows: ATG_Ets_CIS: Attagene CIS-FACTORIAL HepG2 Assay for human Erythroblast Transformation Specific (ETS) (AID 2282941). The following applies: HepG2 ETS cis-reporter transcription, actives raise or lower the signal. The gist of the method:
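Endogenous transcription factor activity read as reporter mRNA via RT-PCR and capillary electrophoresis, with gain or loss fitted bidirectionally against DMSO. Human HepG2 liver cells, transiently transfected CIS reporter constructs, 24 h exposure.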

Assay [8] addresses Hepatocyte nuclear factor 3-beta (Homo sapiens) (UniProt Q9Y261). Briefly: ATG_FoxA2_CIS: Attagene CIS-FACTORIAL HepG2 Assay for human Forkhead box A2 (FOXA2) (AID 2282942). The conditions noted are these: HepG2 cis-reporter transcription factor activity, 24 h; actives raise or lower the signal. In outline:
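24 h dosing of HepG2 bearing cis-reporter constructs; mRNA readout by RT-PCR/CE fluorescence; bidirectional fit, DMSO baseline.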

Assay [9] can be described thus: ATG_GATA_CIS: Attagene CIS-FACTORIAL HepG2 Assay for human GATA Binding Protein (AID 2282944). The conditions noted are these: HepG2 GATA cis-element reporter, Attagene multiplex mRNA; actives raise or lower the signal. In outline:
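DMSO serves as negative control and baseline for bidirectional fitting of reporter mRNA changes. HepG2 cells bearing transiently transfected cis-promoter reporters were exposed 24 h; transcripts detected via RT-PCR and capillary electrophoresis.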

Assay [10] can be described thus: ATG_GLI_CIS: Attagene CIS-FACTORIAL HepG2 Assay for human Zinc Finger Protein GLI1 (AID 2282945). The conditions noted are these: HepG2, Attagene cis-factorial reporter mRNA, GLI element; actives raise or lower the signal. In outline:
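Transiently transfected HepG2 cells report endogenous transcription factor activity via cis-element-driven reporter units. After 24 h compound exposure, reporter mRNA was measured by RT-PCR with capillary electrophoresis; bidirectional fitting against DMSO baseline.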

In assay [11] the target is Bile acid receptor (Homo sapiens) (UniProt Q96RI1). Briefly: ATG_IR1_CIS: Attagene CIS-FACTORIAL HepG2 Assay for human Nuclear Receptor Subfamily 1 Group H Member 4 (NR1H4), IR1 submotif (AID 2282946). The conditions noted are these: IR1 reporter transcription, actives raise or lower the signal. In outline: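 Fluorescence of capillary-separated, HpaI-digested RT-PCR reporter products gave IR1-element mRNA induction in HepG2 cells 24 h after dosing. Endogenous transcription factors drove the cis-regulated reporters; activity was fitted bidirectionally against DMSO.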

A short description of assay [12]: ATG_ISRE_CIS: Attagene CIS-FACTORIAL HepG2 Assay for human Interferon Regulatory Factor 1 (IRF1) binding to an Interferon-Stimulated Response Element (ISRE) (AID 2282948). The conditions noted are these: HepG2 ISRE cis-reporter (Attagene), mRNA transcription readout; actives raise or lower the signal. The gist of the method: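 Endogenous transcription factor activity read as reporter transcript abundance via RT-PCR and capillary electrophoresis. HepG2 cells transiently transfected, 24 h chemical exposure. Gain or loss fitted against DMSO baseline.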

The nature of assay [13]: ATG_M_32_CIS: Attagene CIS-FACTORIAL HepG2 Assay for M32 Transcription Factor (Internal Marker) (AID 2282949).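 Further: background control marker of the multiplexed CIS panel rather than a real target.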 The conditions noted are these: HepG2 Attagene cis-factorial M32 reporter, mRNA; actives raise or lower the signal. In outline:
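Transient MRTU transfection of HepG2; 24 h compound treatment; TriZol RNA, oligo(dT) RT, reporter PCR, 6-FAM primer extension, HpaI cut, CE. Gain/loss of signal vs DMSO.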

Assay [14] can be described thus: ATG_M_06_CIS: Attagene CIS-FACTORIAL HepG2 Assay for M06 Transcription Factor (Internal Marker) (AID 2282950). The following applies: HepG2 Attagene CIS-FACTORIAL M06 internal marker reporter; actives raise or lower the signal. The gist of the method:
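Fluorescence-labelled RT-PCR products from cis-promoter reporter units, cut with HpaI and resolved by capillary electrophoresis, give the signal. Cells are human HepG2, dosed for 24 h. Serves as background control, fitted relative to DMSO.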

Assay [15] addresses Hypoxia-inducible factor 1-alpha (Homo sapiens) (UniProt Q16665). Briefly: ATG_HIF1a_CIS: Attagene CIS-FACTORIAL HepG2 Assay for human Hypoxia Inducible Factor 1 (HIF1A) (AID 2282951). The following applies: HepG2 Attagene cis-factorial HIF1a reporter transcription; actives raise or lower the signal. The gist of the method: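 After 24 h chemical exposure of reporter-transfected HepG2 cells, reporter cDNA was PCR-amplified, labelled by 6-FAM primer extension (2 min 95 C, 20 s 68 C, 10 min 72 C), HpaI-cut (2 h, 37 C) and analysed by CE.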

For assay [16], the target named is Hepatocyte nuclear factor 6 (Homo sapiens) (UniProt Q9UBC0). Briefly: ATG_HNF6_CIS: Attagene CIS-FACTORIAL HepG2 Assay for human Hepatocyte Nuclear Factor 6 (HNF6) (AID 2282952). The following applies: HepG2 Attagene cis-factorial HNF6 reporter transcription; actives raise or lower the signal. The gist of the method: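 Twenty-four-hour chemical treatment of reporter-transfected HepG2 cells precedes RNA isolation, DNase-treated reverse transcription and PCR of reporter sequences. Labelled fragments are sized by capillary electrophoresis and fitted bidirectionally versus DMSO.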

In assay [17] the target is Heat shock factor protein 1 (Homo sapiens) (UniProt Q00613). In words: ATG_HSE_CIS: Attagene CIS-FACTORIAL HepG2 Assay for human Heat Shock Transcription Factor 1 (HSE) (AID 2282953). The following applies: HepG2 HSE cis-reporter, Attagene RNA transcription; actives raise or lower the signal. In outline:
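After a 24 h incubation with test chemical, transfected HepG2 cells were harvested for RNA; reporter transcripts were measured by RT-PCR and capillary electrophoresis. Values reflect gain or loss of signal relative to DMSO.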

Assay [18] in a line: ATG_MRE_CIS: Attagene CIS-FACTORIAL HepG2 Assay for human Metal Responsive Element (MRE) (AID 2282954). The following applies: HepG2 MRE cis-reporter transcription, Attagene multiplex; actives raise or lower the signal. The gist of the method: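 RT-PCR/capillary electrophoresis readout of reporter mRNA, 24 h post-dosing, in HepG2 cells transfected with multiplexed cis-regulated reporter constructs. Gain or loss of signal fitted bidirectionally against DMSO baseline.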

Assay [19] in a line: ATG_GRE_CIS: Attagene CIS-FACTORIAL HepG2 Assay for human Glucocorticoid Response Elements (GRE) (AID 2282947). The following applies: HepG2 GRE cis-reporter, Attagene multiplex mRNA; actives raise or lower the signal. In outline: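 Read-out: fluorescent reporter-transcript fragments separated by capillary electrophoresis after RT-PCR. Transiently transfected HepG2 cells carrying cis-element-driven reporter units were dosed for 24 h; gain or loss of signal fitted against DMSO control.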

Assay [20] can be described thus: ATG_FoxO_CIS: Attagene CIS-FACTORIAL HepG2 Assay for human Forkhead box O (FoxO) (AID 2282943). The conditions noted are these: HepG2 Attagene cis-reporter, FoxO element, mRNA; actives raise or lower the signal. The gist of the method: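 Transfected HepG2 reporter cells exposed to test chemical for 24 h; reporter RNA measured by reverse transcription, PCR and fluorescent capillary electrophoresis; curves fitted for increases and decreases against DMSO.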

Activity calls are given as the source filed them. How the source made its calls: active means hit-call score of the fitted dose curve at least 0.9, where 1 is the maximum; inactive means score below 0.9.

Hypoxia-inducible factor 1-alpha (Homo sapiens), sequence (Q16665 whole entry, looked up): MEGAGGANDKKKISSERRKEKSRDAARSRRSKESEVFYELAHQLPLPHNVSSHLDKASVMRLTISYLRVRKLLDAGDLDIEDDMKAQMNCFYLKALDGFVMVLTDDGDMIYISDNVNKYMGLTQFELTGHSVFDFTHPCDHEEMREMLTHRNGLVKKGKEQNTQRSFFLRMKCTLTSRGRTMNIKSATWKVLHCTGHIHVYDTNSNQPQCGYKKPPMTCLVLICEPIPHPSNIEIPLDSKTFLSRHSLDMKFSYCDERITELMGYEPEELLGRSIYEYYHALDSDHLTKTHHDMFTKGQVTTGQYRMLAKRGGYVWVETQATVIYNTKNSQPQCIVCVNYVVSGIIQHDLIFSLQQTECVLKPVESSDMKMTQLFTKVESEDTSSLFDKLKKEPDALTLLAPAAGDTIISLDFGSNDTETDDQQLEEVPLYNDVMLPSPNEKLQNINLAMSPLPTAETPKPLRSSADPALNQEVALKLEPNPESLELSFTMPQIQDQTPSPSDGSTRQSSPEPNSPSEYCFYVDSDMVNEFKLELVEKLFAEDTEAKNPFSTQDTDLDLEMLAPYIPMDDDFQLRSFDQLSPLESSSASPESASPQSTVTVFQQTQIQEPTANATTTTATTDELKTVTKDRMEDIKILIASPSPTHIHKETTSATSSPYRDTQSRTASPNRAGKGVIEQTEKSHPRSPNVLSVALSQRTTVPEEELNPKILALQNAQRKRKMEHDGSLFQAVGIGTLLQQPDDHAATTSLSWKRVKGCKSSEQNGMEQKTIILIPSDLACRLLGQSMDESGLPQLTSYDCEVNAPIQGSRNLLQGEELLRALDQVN
Hepatocyte nuclear factor 6 (Homo sapiens), sequence (Q9UBC0 whole entry, looked up, the tested form may be a part): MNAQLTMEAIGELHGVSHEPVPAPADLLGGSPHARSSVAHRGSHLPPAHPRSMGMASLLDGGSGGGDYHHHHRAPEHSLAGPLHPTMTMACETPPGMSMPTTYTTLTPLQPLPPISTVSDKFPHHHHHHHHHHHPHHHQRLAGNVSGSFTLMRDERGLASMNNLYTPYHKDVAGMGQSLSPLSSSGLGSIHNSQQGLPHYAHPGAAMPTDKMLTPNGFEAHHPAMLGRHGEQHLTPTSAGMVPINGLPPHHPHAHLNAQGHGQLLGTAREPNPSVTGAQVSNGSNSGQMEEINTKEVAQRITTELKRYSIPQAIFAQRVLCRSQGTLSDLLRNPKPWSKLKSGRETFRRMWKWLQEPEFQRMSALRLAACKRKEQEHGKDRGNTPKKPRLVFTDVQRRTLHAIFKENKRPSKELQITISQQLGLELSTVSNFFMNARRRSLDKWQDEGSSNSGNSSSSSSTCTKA
Heat shock factor protein 1 (Homo sapiens), sequence (Q00613 whole entry, looked up): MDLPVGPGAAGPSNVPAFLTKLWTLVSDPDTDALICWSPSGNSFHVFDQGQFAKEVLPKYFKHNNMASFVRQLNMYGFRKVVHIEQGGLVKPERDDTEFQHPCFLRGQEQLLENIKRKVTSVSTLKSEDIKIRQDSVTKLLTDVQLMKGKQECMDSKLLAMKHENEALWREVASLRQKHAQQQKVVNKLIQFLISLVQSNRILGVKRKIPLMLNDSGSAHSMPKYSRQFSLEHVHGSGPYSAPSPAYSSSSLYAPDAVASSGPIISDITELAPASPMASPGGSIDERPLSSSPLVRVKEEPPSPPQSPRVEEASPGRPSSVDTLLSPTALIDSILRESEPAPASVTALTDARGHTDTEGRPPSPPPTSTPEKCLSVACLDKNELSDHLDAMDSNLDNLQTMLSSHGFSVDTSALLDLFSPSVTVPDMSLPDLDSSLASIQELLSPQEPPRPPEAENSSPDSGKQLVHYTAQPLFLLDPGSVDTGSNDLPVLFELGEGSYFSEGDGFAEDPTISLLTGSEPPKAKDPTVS
Transcription factor E2F1 (Homo sapiens), sequence (Q01094 whole entry, looked up): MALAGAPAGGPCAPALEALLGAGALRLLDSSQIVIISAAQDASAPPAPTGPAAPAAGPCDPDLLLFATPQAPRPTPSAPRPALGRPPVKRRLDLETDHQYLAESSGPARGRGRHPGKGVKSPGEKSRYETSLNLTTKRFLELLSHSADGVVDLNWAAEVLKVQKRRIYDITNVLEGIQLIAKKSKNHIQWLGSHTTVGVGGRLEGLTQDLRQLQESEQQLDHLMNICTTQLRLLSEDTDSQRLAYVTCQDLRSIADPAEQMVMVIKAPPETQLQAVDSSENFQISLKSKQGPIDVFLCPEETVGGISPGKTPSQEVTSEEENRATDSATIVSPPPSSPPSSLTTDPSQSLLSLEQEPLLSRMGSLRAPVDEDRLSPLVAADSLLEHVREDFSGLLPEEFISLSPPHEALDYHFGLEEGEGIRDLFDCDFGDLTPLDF
Bile acid receptor (Homo sapiens), sequence (Q96RI1 whole entry, looked up): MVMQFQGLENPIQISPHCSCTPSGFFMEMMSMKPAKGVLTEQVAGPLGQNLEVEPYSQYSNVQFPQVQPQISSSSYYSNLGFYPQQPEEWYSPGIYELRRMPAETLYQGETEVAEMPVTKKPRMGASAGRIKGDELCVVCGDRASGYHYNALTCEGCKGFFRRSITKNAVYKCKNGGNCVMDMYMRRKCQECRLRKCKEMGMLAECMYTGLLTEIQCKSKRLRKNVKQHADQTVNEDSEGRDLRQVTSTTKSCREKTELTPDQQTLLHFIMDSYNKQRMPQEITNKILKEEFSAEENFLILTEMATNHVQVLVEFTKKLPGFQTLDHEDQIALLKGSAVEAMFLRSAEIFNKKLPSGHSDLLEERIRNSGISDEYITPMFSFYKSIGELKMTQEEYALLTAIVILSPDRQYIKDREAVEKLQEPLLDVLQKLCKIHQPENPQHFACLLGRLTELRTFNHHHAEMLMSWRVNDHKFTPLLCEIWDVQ
Hepatocyte nuclear factor 3-beta (Homo sapiens), sequence (Q9Y261 whole entry, looked up): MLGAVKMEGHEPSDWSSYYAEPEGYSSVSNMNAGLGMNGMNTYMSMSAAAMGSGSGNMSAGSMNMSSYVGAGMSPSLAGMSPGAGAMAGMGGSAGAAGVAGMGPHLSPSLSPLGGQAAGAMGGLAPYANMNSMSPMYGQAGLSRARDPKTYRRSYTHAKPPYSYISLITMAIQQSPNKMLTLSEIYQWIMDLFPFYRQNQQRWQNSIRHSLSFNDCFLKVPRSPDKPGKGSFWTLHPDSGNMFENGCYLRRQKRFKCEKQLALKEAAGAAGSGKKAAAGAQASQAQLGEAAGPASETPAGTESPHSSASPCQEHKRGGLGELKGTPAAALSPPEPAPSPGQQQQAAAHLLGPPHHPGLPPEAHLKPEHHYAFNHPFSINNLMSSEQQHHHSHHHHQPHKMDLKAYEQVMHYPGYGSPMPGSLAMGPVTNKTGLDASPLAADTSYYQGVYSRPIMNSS

Turning to `CN1CCN(C)CC1`, the call in [1], in assay [2], in assay [3], in [4], in assay [5] and in [6] was inactive. For the same compound, the call in [7], in [8], in [9], in [10], in assay [11] and in assay [12] was inactive. In addition, the result in assay [13], in assay [14], in [15], in assay [16], in assay [17] and in assay [18] was inactive.

For the compound `CCCCCCCOC(=O)c1ccc(O)cc1`, the compound was classed as inactive in assay [1], in assay [3], in assay [4], in [5], in [7] and in [8]. Moreover, the compound was called inactive in assay [9], in assay [19], in assay [12], in assay [14], in assay [16] and in assay [17]. Besides, the AC50 in assay [2] was 54.3 µM (active); in assay [6] it was 19.3 µM (active); in assay [10], 45.7 µM (active); in [11], 50.9 µM (active); in assay [15] it was 59.9 µM (active); in [18], 52.6 µM (active).

With `COc1cc(O)c(C(=O)c2ccccc2)cc1S(=O)(=O)O`, the outcome in assay [1], in assay [2], in [3], in assay [4], in assay [7] and in [8] was inactive. For the same compound, the compound was called inactive in [20], in [9], in assay [10], in [11], in assay [12] and in assay [14]. The compound was classed as inactive in assay [15], in [16], in assay [17] and in [18]. In addition, in assay [6], the half-maximal activity concentration (AC50) was 56 µM (active).

With `C=C[Si](OCCOC)(OCCOC)OCCOC`, the compound was called inactive in assay [1], in assay [2], in assay [3], in [4], in assay [6] and in assay [7]. For the same compound, the result in assay [8], in [20], in assay [9], in assay [10], in assay [11] and in assay [19] was inactive. Besides, the compound was called inactive in assay [12], in assay [13], in assay [14], in assay [15], in assay [16] and in [18].

With `O=C(C=Cc1ccccc1)OCCc1ccccc1`, the result in [1], in assay [2], in assay [3], in assay [4], in assay [5] and in [7] was inactive. The call in [8], in assay [9], in [10], in assay [19], in assay [13] and in [14] was inactive. The result in assay [15], in assay [16] and in assay [17] was inactive. Moreover, the AC50 in assay [6] is 32.7 µM (active); in assay [12], 77.6 µM (active); in [18] it was 40.4 µM (active).

Consider `Fc1ccc(Br)cc1`, for which the call in assay [1], in assay [2], in [3], in [4], in assay [5] and in assay [7] was inactive. In addition, the compound was called inactive in assay [8], in assay [20], in [9], in assay [10], in [12] and in assay [14]. Also, the result in assay [15], in assay [16], in assay [17] and in [18] was inactive. Moreover, the AC50 in assay [6] was 21.1 µM (active).

In the case of `CC(=O)C(C)C`, the compound was called inactive in [1], in assay [2], in [3], in assay [4], in assay [5] and in [6]. Also, the call in assay [7], in [8], in assay [20], in assay [9], in assay [10] and in assay [13] was inactive. Moreover, the result in assay [14], in assay [15], in assay [16], in assay [17] and in assay [18] was inactive.

`CC1CCC(=O)C1=O` (stereo not given): the call in [1], in assay [2], in assay [3], in assay [4], in [6] and in assay [7] was inactive. The compound was called inactive in [8], in assay [20], in assay [9], in assay [10], in [11] and in [12]. Moreover, the compound was called inactive in assay [13], in [14], in [16], in assay [17] and in [18].

Broadly, the AC50 is the midpoint of the concentration-response curve, whichever way the signal moves.

For the origin of these results see PubChem BioAssay (EPA / NIEHS).
